The structures appear in SMILES notation. Hit rate of the full screen: of about 52,000 compounds, about 4,300 (8.3%) were called active. This excerpt belongs to a sample that is enriched for actives. A number with no mark means an inactive call. Rule as the data show it: active = survival mostly below about 52% (no sharp cut-off); inactive = mostly above about 56%.

The assay relates to DeltatarO mutant. Put plainly: S. aureus survival, RN4220 and DeltatarO strains – OD600, teichoic acid synthesis inhibitors, primary screen (AID 463173). The following applies: S. aureus RN4220 wild type/DeltatarO growth, OD600, 18 h, hits give low values, screened at 18.75 µg/mL (by protocol).
`O=C(NCc1cccc(Cl)c1)c1cc2c(s1)-c1ccccc1OC2`: the survival was 50%.

Take `COc1ccc(-n2nc3cc(C)c(NC(=O)Cc4ccc(Cl)cc4)cc3n2)cc1`: the survival is 56%.

Regarding `CCN1C(=O)N(CC)C2NC(=S)NNC21` (stereo not drawn), the survival is 91%.

As to `COc1cccc(/C=C/C(=O)Nc2ccc3nc(N4CCN(C)CC4)cc(C)c3c2)c1OC`, the survival was 79%.

As for `COc1ccc(-n2nc3ccc(NC(=O)c4cccc(OCCC(C)C)c4)cc3n2)cc1`, the survival is 121%.

Consider `CC1(C)Cc2ccccc2C(=NCCC(=O)O)N1`, for which the survival was 79%.

On to `Cc1cc(C)c(OCC(=O)Nc2cccc(-c3nc4ncccc4o3)c2)c(Br)c1`, for which the survival was 4% (active).

On to `COc1ccc(-n2ccn(CC(=O)Nc3ccc(C)cc3C)c(=O)c2=O)cc1`, for which the survival was 79%.

`CCc1ccc(Nc2cc(C)nc3nc(Cc4ccc(Cl)cc4)nn23)cc1`: the survival is 101%.

On to `CC1=C(C(=O)Nc2ccc(Cl)cc2)C(c2cccs2)n2nc(SCc3cccc(Cl)c3)nc2N1` (stereo not drawn), for which the survival is 89%.

In the case of `CC(=O)N1CCCc2cc(S(=O)(=O)N3CCC(C(=O)N(Cc4ccccc4)C(C)C)CC3)ccc21`, the survival is 76%.

`Cc1ccc(S(=O)(=O)N2CCN(Cc3ccccc3Cl)CC2)cc1`: the survival is 13% (active).

As for `COc1ccccc1NS(=O)(=O)c1cn(C)c(C)n1`, the survival is 37% (active).

Turning to `CNC(=O)CN(C#N)c1nc(N(C)C)nc(N(C)C)n1`, the survival was 87%.

Consider `COc1cccc(/C=C(\C#N)C(=O)Nc2ccc(NC(C)=O)cc2)c1OC`, for which the survival was 89%.

In the case of `COCCCNC(=O)CSc1nc2c(sc3ccccc32)c(=O)n1CCc1ccccc1`, the survival was 72%.

For the compound `CS(=O)(=O)CCC(C(=O)Nc1cccc(C(F)(F)F)c1)N1Cc2ccccc2C1=O` (stereo not drawn), the survival is 17% (active).

Consider `Cc1cccc(Oc2ccc(NC(=O)CCC(=O)OCC(=O)c3ccc(Br)cc3)cc2)c1C`, for which the survival is 68%.

`COc1ccc(C(=O)Nc2cc(-c3nc4ccccc4s3)ccc2OC)cc1`: the survival was 19% (active).

With `CCN1CCN(C(=O)c2cnn(-c3ccc(F)cc3)c2-n2cccc2)CC1`, the survival is 135%.

`COc1ccc(-n2cc(C(=O)NCCc3ccc(C)cc3)c3ccccc3c2=O)cc1`: the survival was 53%.

With `Cc1ccc(NC(=O)C2CCN(c3ncccn3)CC2)cc1F`, the survival is 53% (active).

For `O=S(=O)(c1ccc(Cl)cc1)c1nnn2c1nc(NCc1ccc3c(c1)OCO3)c1sccc12`, the survival is 69%.

Take `COc1cccc(CNC(=O)c2c(O)nc3ccccn3c2=O)c1`: the survival was 43% (active).

As to `Cc1cc(-c2ccc(S(=O)(=O)N3CCN(c4ccc(Cl)cc4)CC3)s2)on1`, the survival was 124%.

As for `CCn1cc(S(=O)(=O)c2cc(C)cc(C)c2)c(=O)c2cc(F)c(N3CCCCC3)cc21`, the survival is 86%.

Turning to `Cc1ccsc1CN(C(=O)COc1ccc(Br)cc1)C1CCS(=O)(=O)C1` (stereo not drawn), the survival is 73%.

With `O=C(CSc1nnc(-c2cccc(F)c2)c(-c2cccc(F)c2)n1)NC1CCCCC1`, the survival was 73%.

`CCCCc1ccc(Nc2ncnc3c2cnn3-c2ccc(C)cc2)cc1`: the survival was 17% (active).

For `O=C(Nc1ccc(-c2nc3ccccc3s2)c(O)c1)c1ccc(Br)cc1`, the survival was 87%.

With `Cc1cccc(C(=O)NCC(=O)OCc2cc(=O)n3nc(C)sc3n2)c1`, the survival is 82%.

With `CCC1CN(C(=O)Nc2cccc3c2CCCC3)c2cc(Cl)ccc2O1` (stereo not drawn), the survival was 44% (active).

As to `O=C(Cc1ccc(F)cc1)Nc1nnc2n1CCS2`, the survival is 52% (active).

On to `CN1CCN(S(=O)(=O)c2ccc(Br)c3ccccc23)CC1`, for which the survival was 99%.

For the compound `COc1ccc(NC(=O)C2Cc3ccccc3CN2S(=O)(=O)c2ccccc2)cc1OC` (stereo not drawn), the survival was 94%.

For `Cc1ccc(-c2nnc(SCC(=O)N3CCCc4ccccc43)o2)cc1`, the survival is 63%.

With `COc1ccc(-c2c(C)c3cc(OC(=O)N4CCOCC4)ccc3oc2=O)cc1OC`, the survival was 47% (active).

As for `Cc1ccc(Cn2c(=O)n(-c3ccc(C)c(C)c3)c(=O)c3c(C)c(C)sc32)cc1`, the survival was 71%.

For the compound `CCN1CCN(C(=O)c2ccc3c(c2)N(Cc2cccc(F)c2)C(=O)c2ccccc2S3)CC1`, the survival was 85%.

Regarding `CC(C)CCn1c(=O)c2sccc2n2c(CCCC(=O)NC(C)C)nnc12`, the survival was 96%.

Turning to `Cc1cccc(-c2noc(-c3ccccc3OCC(=O)Nc3ccc([N+](=O)[O-])cc3)n2)c1`, the survival was 50%.

Take `O=C(c1ccc(F)cc1)C1CCN(S(=O)(=O)c2ccc(F)cc2)CC1`: the survival is 95%.

In the case of `CCOC(=O)C1CCN(C(=O)c2ccc3c(c2)N=C(CC)c2cc(C)ccc2S3)CC1`, the survival is 36% (active).

`Cc1cccc(N2CCN(C(=O)C3CCN(C(=O)c4cc5sccc5n4C)CC3)CC2)c1C`: the survival is 53%.

As to `O=C(Cc1csc2ccccc12)NCc1ccc(F)cc1`, the survival was 71%.

Take `Cc1ccc(Cl)cc1N1CCN(C(=O)CCC(=O)Nc2ccc3nc(N4CCC(C)CC4)cc(C)c3c2)CC1`: the survival was 52%.

As for `COC(=O)c1ccc(Cn2nc(-c3ccc(C)c(C)c3)ccc2=O)cc1`, the survival was 67%.

As for `CCOc1ccc2nc(N3CCCC(C(=O)NCc4ccc(C)cc4)C3)sc2c1` (stereo not drawn), the survival is 71%.

Consider `O=C(NCCn1ccc2ccccc21)c1ccc(Cl)cc1`, for which the survival is 87%.

With `CCc1ccc(Cn2nnc(C(=O)Nc3ccc(C)cc3)c2N)cc1`, the survival is 133%.

Take `Cc1ccc(NC(=O)CN2C(=O)C(C)(C)c3cc(S(=O)(=O)N4CCCCC4)ccc32)c(Br)c1`: the survival was 67%.

On to `CCN(CC)c1ccc2cc(-c3nc(-c4ccc(Cl)cc4Cl)cs3)c(=O)oc2c1`, for which the survival was 37% (active).

Turning to `N#C/C(=C/c1ccccc1Cl)c1nc(-c2cc3ccccc3oc2=O)cs1`, the survival is 81%.

With `CCN1CCN(c2nnc(-n3cccc3C(=O)NCc3ccccc3OC)s2)CC1`, the survival was 46% (active).

On to `CCOc1ccc(CCNC(=O)CN2C(=O)COc3ccc(S(=O)(=O)N4CCCC4)cc32)cc1`, for which the survival was 69%.

As for `CCCOc1ccc(C(=O)Nc2cc(-c3nc4cc(C)cc(C)c4o3)ccc2C)cc1`, the survival was 85%.

With `CSc1ccc(C2c3c(-c4ccccc4O)n[nH]c3C(=O)N2Cc2ccncc2)cc1` (stereo not drawn), the survival was 70%.

As for `N#CC1=C(N)N(c2ccc(Cl)cc2)C2=C(C(=O)CCC2)C1c1cc(CN2CCOCC2)cs1` (stereo not drawn), the survival was 59%.

Turning to `CCOc1ccc2c(c1)c(=O)c(S(=O)(=O)c1ccc(F)cc1)cn2CC(=O)Nc1ccccc1C`, the survival was 96%.

Consider `COc1ccc(NC(=O)Cn2c(=O)n(C(C)C)c(=O)c3oc4ccccc4c32)cc1Cl`, for which the survival is 42% (active).

As for `COc1ccc(CNC(=O)c2cnc(N3CCOCC3)c3ccccc23)cc1`, the survival is 70%.

Take `CCOC(=O)c1ccc(NC(=O)CSc2nnc3c4ccccc4n(CC)c3n2)cc1`: the survival was 72%.

As to `COc1ccc(-c2nc3nc(C)cc(Nc4ccc(C(C)=O)cc4)n3n2)cc1`, the survival was 54%.

`Cc1ccc2c(C)c(C(=O)N(Cc3ccc(N(C)C)cc3)Cc3ccco3)oc2c1C`: the survival was 87%.

With `Cc1ccc(NC(=O)CCC(=O)N2Cc3ccccc3Oc3ncccc32)cc1`, the survival was 49%.

Regarding `Cc1oc(-c2cccc(Cl)c2)nc1CN1CCC(C(=O)NCCCN2CCN(c3cccc(Cl)c3)CC2)CC1`, the survival was 63%.

On to `CCCCn1c(-c2ccc(S(=O)(=O)N3CCOCC3)cc2)csc1=Nc1ccccc1`, for which the survival is 48% (active).

With `Cc1ccccc1-c1nnc(C2CCN(S(=O)(=O)c3ccc(Cl)cc3)CC2)o1`, the survival is 89%.

`COc1ccc(N2C(=O)CSC23C(=O)N(CC(=O)NC2CCCCC2)c2ccccc23)cc1` (stereo not drawn): the survival was 83%.

With `COC(=O)c1ccc(NS(=O)(=O)c2ccc3c(c2)n(C)c(=O)c(=O)n3C)cc1`, the survival is 79%.

`CCCCN(CC)CCNC(=O)c1c(C)oc2ncnc(N3CCOCC3)c12`: the survival was 87%.

`COC(=O)c1ccc(NC(=O)CC2C(=O)N(c3ccccc3)C(=O)N2Cc2ccc(F)cc2)cc1` (stereo not drawn): the survival is 55%.

Regarding `O=C(OCC1CCCO1)c1ccc2c(c1)N(Cc1ccc(F)cc1)C(=O)c1ccccc1S2(=O)=O` (stereo not drawn), the survival is 101%.

In the case of `Cc1ccc(-c2nnc3ccccc3c2C(=O)Nc2ccc(C)c(F)c2)cc1`, the survival was 80%.

Take `Cc1ccc2[nH]cc(C(c3ccccc3)c3ccc(Cl)s3)c2c1` (stereo not drawn): the survival is 10% (active).

As to `COc1ccc(S(=O)(=O)c2c(O)c3ccc(C(=O)NCc4ccc(Cl)cc4)cc3[nH]c2=O)cc1`, the survival was 89%.

`Cc1ccc(Nc2nc(Nc3ccc(C)c(C)c3)nc(N3CCOCC3)n2)cc1C`: the survival was 34% (active).

Consider `Cc1cccc(C(=O)N2CCc3cc(CNC(=O)CSc4ccccc4)ccc32)c1`, for which the survival was 77%.

Consider `CCOC(=O)c1cccc(NC(=O)Cn2c(=O)c3cccn3c3ccccc32)c1`, for which the survival was 100%.

Take `O=[N+]([O-])c1cc(-c2nc(-c3ccccc3)no2)ccc1NCCc1ccccc1`: the survival was 58%.

With `CCCN(C(=O)c1c(C)oc2ncnc(N3CCOCC3)c12)c1ccc(Cl)c(Cl)c1`, the survival was 46%.

Turning to `CCOc1cc(C2C(C(=O)OC)=C(C)NC3=C2C(=O)c2ccccc23)cc(Br)c1OCC` (stereo not drawn), the survival was 47%.

On to `CN(C)c1ccc(CNC(=O)c2sc3ncccc3c2-n2cccc2)cc1`, for which the survival is 102%.

In the case of `Cc1cc(C)c2oc(C(=O)Nc3c(C(=O)c4ccccc4)oc4ccccc34)cc(=O)c2c1`, the survival was 55%.

In the case of `COc1ccc(NS(=O)(=O)c2nnc(NC(=O)c3ccccc3F)s2)cc1`, the survival is 72%.

As to `Cc1cc(C)cc(NC(=O)c2sc3nc[nH]c(=O)c3c2C)c1`, the survival was 91%.

As to `Cc1ccccc1Nc1c(-c2ccc(Cl)s2)nc2cccc(C)n12`, the survival was 99%.

On to `Cc1nc2nc(SCc3c(F)cccc3Cl)nn2c(C)c1Cc1ccccc1`, for which the survival is 66%.

The values are drawn from PubChem BioAssay AID463173 (ICCB-Longwood Screening Facility, Harvard Medical School, 2010).
